“And” between values parts separate entries of the source, which are not always exact repeats. Equal values may be shown once. The source made the active and inactive calls.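 How the source made its calls, unless noted: active means thallium flux through the channel raised or lowered by more than 3 SD from vehicle-only wells, actives on both sides; inactive means the rest.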
What was measured:
[1] = stimulators of nuclear beta-catenin in C2C12, primary screen, imaging, WNT3A-conditioned medium, mouse C2C12, NPC library (AID 1117326; in the data active means nuclear beta-catenin stimulation mostly above about 4.2%, no sharp cut-off; inactive means mostly below about 10%); conditions: stronger effect = higher value
[2] = stimulators of insulin release from INS-1E, primary screen, cell-based, 5 mM glucose, NPC library (AID 1117329;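 active means compound raises insulin release from rat beta cells at 5 mM glucose, no numeric limit stated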); conditions: rat INS-1E insulin secretion, at 10 µM, stronger effect = higher value
[3] = growth inhibition of GSK3B-pretreated HCT116 cells – cell-based, CellTiter-Glo, 0.2 to 20 µM (AID 1117336;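 active means compounds lowering colon cancer cell viability after pretreatment blocking the GSK3B kinase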); conditions: HCT116 viability after GSK3B inhibitor, at 20 µM, stronger effect = higher value
[4] = inhibition of endothelial tube formation, primary screen, imaging, VEGF stimulated, CD31 staining, tube area, NPC library (AID 1117340;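 active means compound that reduces growth-factor-driven endothelial tube area in a mixed cell culture, no cutoff stated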); conditions: VEGF-stimulated ADSC/ECFC co-culture, at 10 µM, stronger effect = higher value
[5] = glucagon-like peptide 1 release enhancers, primary assay, NCI-H716 cell line, NPC library (AID 1117341;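 active means compound raises GLP1 secretion from the human gut endocrine cells, with no numeric limit stated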); conditions: NCI-H716 cells, at 10 µM, stronger effect = higher value
[6] = HCT116 colon cancer cell growth inhibition, primary screen, CellTiter-Glo luminescence, NPC library (AID 1117342;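 active means compounds that lower survival of HCT116 colon cancer cells in the luminescence readout, no numeric limit stated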); conditions: at 20 µM (top of the series)
[7] = CellTiter-Glo luminescent readout of SW480 viability loss, NPC library primary (AID 1117343;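 active means compounds that lower viability of the colon cancer cells in the luminescence readout, with no numeric limit stated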); conditions: CellTiter-Glo luminescence; at 20 µM (top of the series)
[8] = decreased DLD-1 cellular survival, CellTiter-Glo luminescent readout, NPC compound collection, primary HTS (AID 1117346;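 active means compounds that lower survival of DLD-1 colon cancer cells in the luminescence readout, no cutoff given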); conditions: DLD-1 viability, CellTiter-Glo luminescence; at 20 µM (top of the series)
[9] = biological target: 6-phosphogluconate dehydrogenase, decarboxylating (Homo sapiens) (UniProt P52209); assay: 6PGD enzyme inhibitors, primary screen, biochemical, human, recombinant enzyme, NADPH absorbance (AID 1159550;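 active means at least 20% inhibition of 6-phosphogluconate dehydrogenase activity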); conditions: recombinant 6PGD, NADPH absorbance 341 nm; at 10 µM; stronger effect = higher value
Chain of 6-phosphogluconate dehydrogenase, decarboxylating (Homo sapiens) (P52209 whole entry, looked up): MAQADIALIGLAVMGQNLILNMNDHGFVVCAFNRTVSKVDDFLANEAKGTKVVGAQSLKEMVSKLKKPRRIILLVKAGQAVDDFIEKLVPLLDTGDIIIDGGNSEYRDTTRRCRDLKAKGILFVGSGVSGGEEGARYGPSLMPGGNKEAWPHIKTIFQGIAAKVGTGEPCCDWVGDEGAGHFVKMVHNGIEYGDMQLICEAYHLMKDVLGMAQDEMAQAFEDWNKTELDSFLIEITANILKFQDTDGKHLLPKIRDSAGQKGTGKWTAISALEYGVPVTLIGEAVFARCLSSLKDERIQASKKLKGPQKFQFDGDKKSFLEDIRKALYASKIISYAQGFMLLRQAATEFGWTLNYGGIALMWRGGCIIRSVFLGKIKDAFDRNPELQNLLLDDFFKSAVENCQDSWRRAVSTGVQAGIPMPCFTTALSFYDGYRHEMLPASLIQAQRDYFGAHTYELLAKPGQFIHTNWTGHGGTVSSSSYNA

[10] = differential killing of epithelial or mesenchymal cells, primary screen, imaging, PC-3E GFP, TEM4-18 mCherry, co-culture (AID 1345086;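 active means compounds killing one labelled cell type while sparing the other, by normalised counts and ratio limits, not self-fluorescent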;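 on all read-outs here: cells exposed to compound for 72 h before imaging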;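 on red/green cell ratio (normalised): normalised mesenchymal count divided by normalised epithelial count so high means epithelial killing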); conditions: imaging cell counts, at 1 µM; for red/green cell ratio (normalised): actives lie on both sides, counts scaled to control wells, 1 = unselective
[11] = survival rescue of mitochondrial mutant cells in low glucose, primary screen, MELAS cybrids, Rieske KO mouse fibroblasts, CellTiter-Glo (AID 1508586;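 active means mean z-score across replicates of 1.96 or higher in either the MELAS or the Rieske mutant cell line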;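 further: z relative to plate mean and SD of compound and empty wells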)
F380Y = assay: modulators of BK channel variants, profiling panel, selectivity assay, cell-based, U2OS BacMam, thallium flux, beta subunits (AID 1259406); conditions: at 30 µM;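 further: initial slope of Thallos dye fluorescence rise after thallium is added; log ratio against the mean of 0.3% DMSO vehicle wells on the same plate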
F380Y/beta1 = assay: as above; conditions: at 30 µM
F380Y/beta2Delta = assay: as above; conditions: at 30 µM
F380Y/beta4 = assay: as above; conditions: at 30 µM
[12] = biological target: Calcium-activated potassium channel subunit alpha-1 (Homo sapiens) + Leucine-rich repeat-containing protein 26 (Homo sapiens) (UniProt Q12791+Q2I0M4); assay: as above; conditions: F380Y/Slo1WT/gamma1, at 30 µM
Chain of Calcium-activated potassium channel subunit alpha-1 (Homo sapiens) + Leucine-rich repeat-containing protein 26 (Homo sapiens) (Q2I0M4 whole entry, looked up, one chain of several): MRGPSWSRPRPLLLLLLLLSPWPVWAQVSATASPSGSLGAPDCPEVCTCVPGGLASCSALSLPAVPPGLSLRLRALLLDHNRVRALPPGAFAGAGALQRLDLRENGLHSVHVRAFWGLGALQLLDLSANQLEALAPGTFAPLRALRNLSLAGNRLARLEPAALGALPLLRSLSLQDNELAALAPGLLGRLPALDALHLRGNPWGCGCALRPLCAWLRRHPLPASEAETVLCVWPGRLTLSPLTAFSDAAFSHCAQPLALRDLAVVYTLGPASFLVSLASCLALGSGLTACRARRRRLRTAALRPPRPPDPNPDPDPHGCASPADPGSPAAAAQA

R275C = assay: as above; conditions: at 30 µM
R275C/beta1 = assay: as above; conditions: at 30 µM
[13] = sensitizers of A549 cells to miR-34 induction, primary screen, imaging, A549 dox-inducible miR-34, nuclei and caspase counts (AID 1347080;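 active means compounds whose cell count with miR-34 switched on is under 0.7 times the count with it off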); conditions: A549 miR-34 inducible, Hoechst nuclei count, 48 h
[14] = measured here: epithelial PC-3E GFP cell survival
[15] = measured here: mesenchymal TEM4-18 mCherry cell survival
[16] = MELAS cybrid survival, CellTiter-Glo 48 h, stronger effect = higher value
[17] = Rieske KO mouse fibroblast survival, CellTiter-Glo 72 h
[18] = measured here: relative caspase fold change +Dox/-Dox

CSc1ccc2c(c1)N(CCC1CCCCN1C)c1ccccc1S2 (centres undefined)
0.96: normalised cell number [10, 15]
1.6%: nuclear beta-catenin stimulation ([1]; stimulation, at 2 µM)
inactive: nuclear beta-catenin stimulation ([1]; at 10 µM) 22.9% | insulin secretion stimulation [2] 5.6% | GLP1 secretion stimulation [5] 12.4% | inhibition [9] -1.24% | red/green cell ratio (normalised) [10] 1.09 | log fold change Tl+ flux (F380Y) 0.0395 | log fold change Tl+ flux [12] 0.0351
-1.63 (inactive) and -1.09: z-score [11, 16]
0.0893 and 2.14: z-score [11, 17]
0.88: normalised cell number [10, 14]
active: viability decrease [3] 110% | tube area decrease [4] 103% | inhibition of viability [6] 112% | viability decrease (inhibition) [7] 133% | viability decrease (inhibition) [8] 101% | log fold change Tl+ flux (F380Y/beta1) 0.338 | log fold change Tl+ flux (F380Y/beta2Delta) 0.193 | log fold change Tl+ flux (F380Y/beta4) 0.259 | log fold change Tl+ flux (R275C) -0.424 | log fold change Tl+ flux (R275C/beta1) 0.517

CCCCC1=NC2(CCCC2)C(=O)N1Cc1ccc(-c2ccccc2-c2nn[nH]n2)cc1
1.55 and 6.32: fold change [13, 18]
inactive: nuclear beta-catenin stimulation ([1]; at 10 µM) 1.9% | insulin secretion stimulation [2] 1.8% | viability decrease [3] -43% | tube area decrease [4] -17.7% | GLP1 secretion stimulation [5] -0.1% | inhibition of viability [6] -0.43% | viability decrease (inhibition) [7] -11.7% | viability decrease (inhibition) [8] -12.4% | inhibition [9] -3.55% | red/green cell ratio (normalised) [10] 1.43 | fold change ([13]; stronger effect = lower value, cell number ratio, induced over uninduced) 0.939 and 0.866 | z-score [11, 16] -0.829 | log fold change Tl+ flux (F380Y) 0.0685 | log fold change Tl+ flux (F380Y/beta2Delta) 0.0508 | log fold change Tl+ flux (F380Y/beta4) 0.0736 | log fold change Tl+ flux [12] -0.00804 | log fold change Tl+ flux (R275C) 0.00561
7090 and 11900: cell count ([13]; measured here: total cells with miR-34 induction, stronger effect = lower value)
1.18: normalised cell number [10, 15]
0.82: normalised cell number [10, 14]
7550 and 13800: cell count ([13]; measured here: total cells without miR-34 induction)
active: log fold change Tl+ flux (F380Y/beta1) 0.0995 | log fold change Tl+ flux (R275C/beta1) 0.109
-0.504: z-score [11, 17]
0.1%: nuclear beta-catenin stimulation ([1]; stimulation, at 2 µM)

CCOC(=O)[C@H](CCc1ccccc1)N[C@@H](C)C(=O)N1Cc2ccccc2C[C@H]1C(=O)O
-0.486 and -0.81: z-score [11, 17]
inactive: nuclear beta-catenin stimulation ([1]; at 10 µM) 2.5% | insulin secretion stimulation [2] 0.7% | viability decrease [3] -30.1% | tube area decrease [4] -10% | GLP1 secretion stimulation [5] 2.9% | inhibition of viability [6] 3.6% | viability decrease (inhibition) [7] 28.5% | viability decrease (inhibition) [8] 6% | inhibition [9] -10.1% | red/green cell ratio (normalised) [10] 0.95 | z-score [11, 16] 0.64 and 0.208 | log fold change Tl+ flux (F380Y) 0.032 | log fold change Tl+ flux (F380Y/beta1) -0.0839 | log fold change Tl+ flux (F380Y/beta2Delta) 0.0255 | log fold change Tl+ flux (F380Y/beta4) -0.00668 | log fold change Tl+ flux [12] 0.0143 | log fold change Tl+ flux (R275C) -0.00535 | log fold change Tl+ flux (R275C/beta1) 0.0226
1.45 and 1.07 and 4.39: fold change [13, 18]
0.3%: nuclear beta-catenin stimulation ([1]; stimulation, at 2 µM)
1.12: normalised cell number [10, 15]
1.17: normalised cell number [10, 14]

CCN(CC)CCOC(=O)c1ccc(N)cc1
-0.3%: nuclear beta-catenin stimulation ([1]; stimulation, at 2 µM)
-0.241 and -0.347: z-score [11, 17]
0.95: normalised cell number [10, 14]
active: viability decrease (inhibition) [7] 56.5%
inactive: nuclear beta-catenin stimulation ([1]; at 10 µM) 0.6% | insulin secretion stimulation [2] 0.1% | viability decrease [3] 2.8% | tube area decrease [4] 7% | GLP1 secretion stimulation [5] -0.7% | inhibition of viability [6] 4.2% | viability decrease (inhibition) [8] 1.05% | inhibition [9] 2.32% | red/green cell ratio (normalised) [10] 1.08 | z-score [11, 16] -0.214 and -0.849 | log fold change Tl+ flux (F380Y) -0.0653 | log fold change Tl+ flux (F380Y/beta1) -0.0732 | log fold change Tl+ flux (F380Y/beta2Delta) 0.0223 | log fold change Tl+ flux (F380Y/beta4) 0.0148 | log fold change Tl+ flux [12] 0.0123 | log fold change Tl+ flux (R275C) -0.00878 | log fold change Tl+ flux (R275C/beta1) -0.0214
1.03: normalised cell number [10, 15]

CC(=O)CCCCn1c(=O)c2c(ncn2C)n(C)c1=O
-0.8%: nuclear beta-catenin stimulation ([1]; stimulation, at 2 µM)
1.37: normalised cell number [10, 15]
1.25: normalised cell number [10, 14]
active: viability decrease (inhibition) [7] 52.4%
inactive: nuclear beta-catenin stimulation ([1]; at 10 µM) 0.1% | insulin secretion stimulation [2] -1.6% | viability decrease [3] 2.8% | tube area decrease [4] -8.3% | GLP1 secretion stimulation [5] 1.9% | inhibition of viability [6] -8.4% | viability decrease (inhibition) [8] 10.8% | inhibition [9] 4.74% | red/green cell ratio (normalised) [10] 1.09 | z-score [11, 16] 0.897 and 0.351 | log fold change Tl+ flux (F380Y) 0.00269 | log fold change Tl+ flux (F380Y/beta1) -0.00172 | log fold change Tl+ flux (F380Y/beta2Delta) -0.0305 | log fold change Tl+ flux (F380Y/beta4) 0.0281 | log fold change Tl+ flux [12] -0.00624 | log fold change Tl+ flux (R275C) -0.0458 | log fold change Tl+ flux (R275C/beta1) -0.0218
0.0131 and -0.0411: z-score [11, 17]

CC(C)[N+](C)(CCOC(=O)C1c2ccccc2Oc2ccccc21)C(C)C
1.02: normalised cell number [10, 14]
3.3%: nuclear beta-catenin stimulation ([1]; stimulation, at 2 µM)
1.3: normalised cell number [10, 15]
0.213: z-score [11, 17]
inactive: nuclear beta-catenin stimulation ([1]; at 10 µM) 1.3% | insulin secretion stimulation [2] 0.2% | viability decrease [3] -14.9% | tube area decrease [4] 9.2% | GLP1 secretion stimulation [5] 0.4% | inhibition of viability [6] 6.7% | viability decrease (inhibition) [7] -1.5% | viability decrease (inhibition) [8] -16.9% | inhibition [9] 6.27% | red/green cell ratio (normalised) [10] 1.27 | z-score [11, 16] 0.349 | log fold change Tl+ flux (F380Y) 0.0202 | log fold change Tl+ flux (F380Y/beta1) -0.0699 | log fold change Tl+ flux (F380Y/beta2Delta) 0.0277 | log fold change Tl+ flux (F380Y/beta4) -0.0221 | log fold change Tl+ flux [12] -0.0355 | log fold change Tl+ flux (R275C) 0.0289 | log fold change Tl+ flux (R275C/beta1) 0.0122

CC(N=C(NC#N)Nc1ccncc1)C(C)(C)C (centres undefined)
-1.6%: nuclear beta-catenin stimulation ([1]; stimulation, at 2 µM)
1.72: normalised cell number [10, 15]
1.21: normalised cell number [10, 14]
-0.266 and 0.371: z-score [11, 17]
inactive: nuclear beta-catenin stimulation ([1]; at 10 µM) -0.6% | insulin secretion stimulation [2] 2.1% | viability decrease [3] -8.9% | tube area decrease [4] -9.6% | GLP1 secretion stimulation [5] -3.6% | inhibition of viability [6] 12.1% | viability decrease (inhibition) [7] -10.1% | viability decrease (inhibition) [8] 5.8% | inhibition [9] -10.6% | red/green cell ratio (normalised) [10] 1.42 | z-score [11, 16] 0.121 and 0.328 | log fold change Tl+ flux (F380Y) -0.0323 | log fold change Tl+ flux (F380Y/beta1) 0.0184 | log fold change Tl+ flux (F380Y/beta2Delta) 0.0089 | log fold change Tl+ flux (F380Y/beta4) 0.00227 | log fold change Tl+ flux [12] -0.0269 | log fold change Tl+ flux (R275C) 0.000868 | log fold change Tl+ flux (R275C/beta1) 0.00651

Source: PubChem BioAssay
